Records with an inconclusive call do not appear. The source made the active and inactive calls. The call rests on the fitted dose curve; in most records, active means well fitted inhibition curve with a large enough effect; inconclusive means small, poorly fitted or top-dose-only effect; inactive means flat fitted curve, though single readings scatter. Where a SMILES comes first, the peptide text is derived from it. Bridges are numbered along the chain shown (N, C = ends). [ ]: non-standard residue; d: D form. The star is where a group is joined. X1 = CCC(C)C(N)C1=NC(C(=O)*)CS1; dOrn = NCCC[C@@H](N)C(=O)O
The compounds below were run against Calcium and integrin-binding protein 1 (Homo sapiens) (UniProt Q99828) (assay: Primary qHTS for Identification of Calcium Integrin Binding Protein 1 (CIB1) Competitor (AID 1508620; further: top concentration of the series differs between compounds)). Settings: CIB1-GST / FITC-alphaIIb peptide fluorescence polarization; series mostly up to 57.7 µM; activity change, negative = inhibition: at the top concentration.
Chain of Calcium and integrin-binding protein 1 (Homo sapiens) (Q99828 whole entry, looked up): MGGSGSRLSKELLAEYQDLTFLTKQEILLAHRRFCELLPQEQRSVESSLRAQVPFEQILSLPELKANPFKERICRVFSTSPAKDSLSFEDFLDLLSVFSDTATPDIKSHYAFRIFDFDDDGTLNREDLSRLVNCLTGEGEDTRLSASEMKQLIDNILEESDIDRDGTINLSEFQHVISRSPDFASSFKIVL
Summary of the method: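 Fluorescence polarization competition: GST-tagged CIB1 (1 uM final) preincubated with compound 15 min at room temperature, then FITC-labelled alphaIIb peptide (100 nM final) added. After 15 min at room temperature, polarization read at Ex 480/Em 540.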
On the % scale 0 is the no-effect control and ±100 the full control effect.

| SMILES | Potency | activity change, negative = inhibition |
| --- | --- | --- |
| CCC(C)C(N)C1=NC(C(=O)N[C@@H](CC(C)C)C(=O)N[C@H](CCC(=O)O)C(=O)N[C@H](C(=O)N[C@H]2CCCCNC(=O)[C@H](CC(N)=O)NC(=O)[C@@H](CC(=O)O)NC(=O)[C@H](Cc3cnc[nH]3)NC(=O)[C@@H](Cc3ccccc3)NC(=O)[C@H]([C@@H](C)CC)NC(=O)[C@@H](CCCN)NC2=O)[C@@H](C)CC)CS1 (some centres undefined) (X1-L[dE]IK[dOrn]I[dF]H[dD]N; lactam 4-C) | inactive |  |
| C[C@@H]1CCC2C(C)(C)[C@H](O)CC[C@]2(C)[C@@]12Cc1c(O)cc3c(c1O2)CN(CCO)C3=O (some centres undefined) |  | 0.995% (inactive) |
| C[C@@H]1C(=O)O[C@H]2CC34[C@H]5C[C@@H](C(C)(C)C)C36[C@@H](OC(=O)[C@@H]6O)OC4(C(=O)O5)[C@]21O (some centres undefined) |  | 1.41% [at 114 µM] (inactive) |
| CCC(=O)N[C@@H]1Cc2ccccc2[C@H](c2ccccc2)C1 |  | -7.85% [at 114 µM] (inactive) |
| C=CC(C)(O)CC/C=C(\C)C(=O)OCC1OC(OC2CCC3(C)C(CCC4(C)C3CC=C3C5CC(C)(C)C(O)CC5(C(=O)O)CCC34C)C2(C)C)C(O)C(OC2OC(CO)C(O)C(OC3OC(CO)C(O)C(OC4OC(COC5OC(CO)C(O)C(O)C5O)C(O)C(O)C4O)C3O)C2O)C1O (centres undefined) |  | 0.919% [at 12.4 µM] (inactive) |
| CC(CO[C@@H]1O[C@H](COC(=O)/C=C/c2ccc(O)c(O)c2)[C@@H](O)[C@H](O)[C@H]1O)C1(O)COC(=O)C1 (some centres undefined) |  | 1.36% (inactive) |
| CC1(C(=O)O)CCCC2(C)C1CCC13CC(CCC21)C1(CO)OC31 (centres undefined) |  | 5.47% (inactive) |
| C=C1CCC2[C@@](C)(C=O)CCC[C@]2(C)[C@H]1CC/C(C)=C/CO (some centres undefined) |  | -6.52% [at 114 µM] (inactive) |
| CO[C@@H]1COCC[C@@H]1N[C@@H]1CC[C@@](C(=O)N2CCc3ncc(C(F)(F)F)cc3C2)(C(C)C)C1 | inactive |  |
| C=CC(C)(O)CO[C@@H]1O[C@H](CO)[C@@H](O)[C@H](O)[C@H]1O (some centres undefined) |  | -5.25% [at 114 µM] (inactive) |
| O=C(COc1ccc(Cl)cc1)NC1CCC(NC(=O)COc2ccc(Cl)cc2)CC1 (centres undefined) |  | -2.61% [at 114 µM] (inactive) |
| C=C(C)C(C)C1OC23CC4(CO2)C(CCC2C5(C)CCC(OC6OCC(O)C(OC7OC(CO)C(O)C(OC8OCC(O)C(O)C8O)C7O)C6OC6OC(CO)C(O)C6O)C(C)(C)C5CCC24C)C3C(C)(O)C1OC(C)=O (centres undefined) |  | 14.5% [at 30.2 µM] (inactive) |
| O=C1NCc2nc3ccccc3c(=O)n2C1Cc1c[nH]c2ccccc12 (centres undefined) |  | -3.41% (inactive) |
| CC(=O)[C@@H]1CC[C@]2(C(=O)O)CC[C@]3(C)C(CCC4[C@@]5(C)CC[C@H](O)C(C)(C)C5CC[C@]43C)C12 (some centres undefined) |  | 1.69% (inactive) |
| CC1CC(O)C2(C)C(C(=O)O)=CCCC2C1(C)CCc1ccoc1 (centres undefined) |  | -3.55% (inactive) |
| C[C@H]1[C@H](C)CC[C@]2(C(=O)O)CC[C@]3(C(=O)O)C(=CCC4[C@@]5(C)CC[C@H](O[C@@H]6O[C@H](C)[C@@H](O)[C@H](O)[C@H]6O)C(C)(C)C5CC[C@]43C)[C@H]12 (some centres undefined) |  | 2.39% [at 30.2 µM] (inactive) |
| COC(=O)[C@H](CC1C=NC=N1)NCC12CC3CC(CC(C3)C1)C2 (some centres undefined) |  | -0.602% [at 114 µM] (inactive) |
| C=C1C(O[C@@H]2O[C@H](CO)[C@@H](O)[C@H](O)[C@@H]2O)CC2C(C)(C)C(O)CCC2(C)C1CC/C(C)=C\CO (some centres undefined) |  | 4% (inactive) |
| CC(C)(O)c1ccc2c(c1)C(=O)CC1[C@](C)(CO)CCC[C@]21C (some centres undefined) |  | -12.6% (inactive) |
| COc1cc(N2CCC(O)CC2)ccc1Nc1cc(Nc2ccccc2S(=O)(=O)C(C)C)c2cc[nH]c2n1 | inactive |  |

| SMILES | Potency | activity change, negative = inhibition |
| --- | --- | --- |
| CO/N=C(/C(=O)N[C@@H]1C(=O)N2C(C(=O)O)=C(CSC(=O)c3ccco3)CS[C@H]12)c1csc(N)n1 | inactive |  |
| O=C(c1ccc(F)cc1)C1CCN(CCn2c(=O)nc3n(c2=O)CCCC3)CC1 |  | 1.48% [at 114 µM] (inactive) |
| CC1=C2CC3OC3(C)CCC3OC3(C)CC2OC1=O (centres undefined) |  | -1.66% [at 114 µM] (inactive) |
| C[C@@H]1C[C@H]2[C@@H]3CCC4=CC(=O)C=C[C@]4(C)[C@@]3(F)[C@@H](O)C[C@]2(C)[C@@]1(O)C(=O)COP(=O)(O)O |  | 2.23% [at 114 µM] (inactive) |
| CC(/C=C/C1(O)C(C)(C)CC(O)CC1(C)O)OC1OC(CO)C(O)C(O)C1O (centres undefined) |  | 1.18% (inactive) |
| OC[C@H]1O[C@@H](Oc2cc(O)cc(/C=C/c3ccc(O)cc3)c2)[C@H](O)[C@@H](O)[C@@H]1O |  | 2.33% [at 114 µM] (inactive) |
| C/C=C(/C)C(=O)O[C@H]1C=C(C)C[C@H](OC(=O)c2ccc(O)cc2)C2[C@](O)(C(C)C)CC[C@@]21C (some centres undefined) |  | 2.38% [at 30.2 µM] (inactive) |
| CN(C)C/C=C/C(=O)Nc1ccc(C(=O)Nc2cccc(Nc3ncc(Cl)c(-c4c[nH]c5ccccc45)n3)c2)cc1 | inactive |  |
| C/C=C1\[C@H](O[C@@H]2O[C@H](CO)[C@@H](O)[C@H](O)[C@H]2O)OC=C(C(=O)OC)[C@H]1CC(=O)OC |  | 2.15% (inactive) |
| O=C1Nc2ccc(O)cc2O[C@H]1O[C@@H]1O[C@H](CO)[C@@H](O)[C@H](O)[C@H]1O |  | 2.23% (inactive) |
| CC(C#N)C(C)O[C@@H]1O[C@H](CO)[C@@H](O)[C@H](O)[C@H]1O (some centres undefined) |  | -0.323% [at 114 µM] (inactive) |
| C[C@@H](Nc1cc(NS(=O)(=O)N2CCC2)nc(SCc2cccc(F)c2F)n1)[C@@H](O)CO |  | -2.2% [at 114 µM] (inactive) |
| CC(C)(O)C1CCC2(C)C3C(O)C4C(C13)C42CO (centres undefined) |  | -0.326% [at 114 µM] (inactive) |
| C=C1CCC2C(C)(COC3OC(COC(=O)CC(=O)O)C(O)C(O)C3O)CCCC2(C)C1CCC1=CCOC1=O (centres undefined) |  | 2.52% (inactive) |
| C=C1C2=CC(O)C(C)C1(C)CC/C(C)=C/CCC1(C)OC1C2=O (centres undefined) |  | 3.11% (inactive) |
| CC(=O)OCCC(C)CCC1C(C)(O)CCC2C(C)(C)CCCC21C (centres undefined) |  | 2.18% (inactive) |
| C=C1CC[C@@H]2[C@](C)(CO[C@@H]3O[C@H](CO)[C@@H](O)[C@H](O)[C@H]3O)CCC[C@@]2(C)[C@@H]1CCC1=CCOC1=O |  | 4.06% (inactive) |
| C=C1CCC[C@]2(C)C[C@]3(O)OC(=O)C(C)=C3C[C@@H]12 |  | 0.295% [at 114 µM] (inactive) |
| CCC1CC2C(C)=CC3CCCCC3C2(C)C2(OC(=O)C(C)(O)OC2=O)O1 (centres undefined) |  | -1.08% (inactive) |

From PubChem BioAssay (NCATS)
